Screening data (PubChem)
In the library only some 4.1% were active in any assay of this set; here they are far more common.
DAX1 inh-1 – DAX1 (NR0B1) inhibitors on StAR promoter, primary screen, cell-based, luminescence, SF-1 (NR5A1), full-length DAX-1; HEK293T StAR-luciferase reporter, SF-1/DAX-1 repression relief; 370,000 tested, 1.1% active; inhibition, % at 6.8 µM;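 active means inhibition above the mean over all tested compounds plus 3 SD, cut at about 3.6% in these data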;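 further: 0% = DAX-1 cells with DMSO and 100% = cells lacking DAX-1 with DMSO; higher inhibition means more luminescence from relief of DAX-1 repression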
DAX1 inh-2 – DAX1 (NR0B1) inhibitors, primary screen, cell-based, HEK293, Gal4-DAX1, luciferase luminescence; Nuclear receptor subfamily 0 group B member 1 (Homo sapiens), P51843; HEK293 Gal4-DAX1 luciferase reporter; inhibition, % at 6.75 µM; 340,000 tested, 0.99% active; AID 504766, 2011;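 active means inhibition above the mean over all tested compounds plus 3 SD, cut at about 4.2% in these data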;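 further: 0% = DAX1-transfected cells with DMSO and 100% = empty-vector control cells with DMSO; inhibition shows as a rise in luminescence from relieved DAX1 repression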
Target sequence (P51843 207-470 limits assumed): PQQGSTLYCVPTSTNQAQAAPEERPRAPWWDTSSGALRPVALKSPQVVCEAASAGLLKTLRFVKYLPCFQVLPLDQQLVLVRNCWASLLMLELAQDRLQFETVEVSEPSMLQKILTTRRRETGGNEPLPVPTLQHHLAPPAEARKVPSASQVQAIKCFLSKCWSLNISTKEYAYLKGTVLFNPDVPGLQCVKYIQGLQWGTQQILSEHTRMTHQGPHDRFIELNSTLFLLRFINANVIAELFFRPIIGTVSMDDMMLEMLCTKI
hcDAF-12 act – H. contortus DAF-12 nuclear receptor activators, primary screen, cell-based, luminescence, HEK293, lit1-tk-luc reporter; HEK293 hcDAF-12 lit1-tk-luc reporter; 0% DMSO, 100% Δ7-dafachronic acid; activation, % at 6.8 µM; 370,000 tested, 1.4% active; AID 652067, 2013;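 active means activation above the mean of all tested compounds plus 3 SD, cut at about 5.5% in these data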;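 further: 100% = response to 3 µM Δ7-dafachronic acid high control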
ssDAF12 agonist – S. stercoralis DAF-12 nuclear receptor activators, primary screen, cell-based, luminescence, HEK293, GRIP1 co-expression, lit1-tk-luc; Nuclear hormone receptor DAF-12 (Strongyloides stercoralis); HEK293 ssDAF-12/GRIP1 lit1-tk-luc reporter; % of 3 µM dafachronic acid response; activation, % at 6.8 µM; 370,000 tested, 1% active; AID 652126, 2013;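 active means activation above the mean over all tested compounds plus 3 SD, cut at about 0.9% in these data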;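 further: 0% = DMSO-only wells and 100% = 3 µM delta7-dafachronic acid wells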
hgDAF12 agonist – H. glycines DAF-12 receptor agonists, primary screen, cell-based, luminescence, HEK293, GAL4 fusion, UAS-luciferase | activation, % at 6.8 µM | Nuclear hormone receptor DAF-12 (Heterodera glycines), GAL4 fusion | HEK293 GAL4-hgDAF12 UAS-luciferase reporter, agonist luminescence; normalized to butyrate control | 370,000 tested, 1.8% active;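 active means activation above a cutoff set at the mean of all screened compounds plus 3 SD, cut at about 10% in these data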;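 further: 0% = DMSO wells and 100% = sodium butyrate wells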
The depositor's hits bear a star; nt = no result shown.

SMILES	DAX1 inh-1	DAX1 inh-2	hcDAF-12 act	ssDAF12 agonist	hgDAF12 agonist
NC(=O)N/N=C/c1ccccc1OC(=O)c1cc2ccccc2oc1=O	1.6	1.3	1.5	-0.6	4.1
O=C(CC1CCCC1)Nc1nnc(C2CC2)s1	-0.1	4.6*	-0.2	-1.0	3.4
CCOC(=O)[C@]12CCCC=C1N(CCCOC)C(=O)[C@@H]2CC(=O)N1CCCCC1	-0.7	nt	-1.4	0.1	-2.7
C=CCn1c(C)cc(C(=O)COC(=O)c2ccc(N)c([N+](=O)[O-])c2)c1C	2.0	3.4	4.9	-0.2	12.4*
COc1ccc(CCN(Cc2cccs2)S(=O)(=O)c2ccc(C)c(C)c2)cc1OC	-3.0	nt	-5.8	-2.0	0.0
CCn1cc(Cl)c(C(=O)Nc2nccs2)n1	1.4	1.4	6.4*	-0.3	0.9
Oc1ccccc1N=Cc1c(O)ccc2ccccc12	-0.8	-1.5	5.9*	0.9	-2.6
O=C(Nc1c[nH]c(=O)[nH]c1=O)c1ccccc1Br	0.0	6.4*	0.4	-0.5	-0.7
O=C1C[C@@H](C(=O)Nc2ccc(Cl)cc2)[C@@H](c2ccccc2)O1	-0.9	nt	0.5	-1.7	-1.5
COC(=O)C1CN(Cc2ccc(C)cc2)CCS(=O)(=O)N1Cc1cn(Cc2ccc(OC)cc2)nn1 (configuration not stated)	-0.5	nt	-0.2	-0.8	-3.1
Cc1ccc(N(C)S(=O)(=O)c2cc(-c3cnc(C4CC4)o3)ccc2C)cc1	2.2	0.8	1.3	-1.0	3.1
O=C(Nc1nc2ccccc2[nH]1)c1ccccc1F	-2.1	-5.0	-1.7	-2.6	-11.3
CC(=O)c1ccc(NC(=S)NC(=O)c2c(Cl)c(C)nn2C)cc1	-0.1	4.7*	-1.2	-0.7	-2.8
CCCCC#CC(CC)NCc1ccc(OC)cc1OC (configuration not stated)	nt	nt	-3.3	-2.0	0.5
CC1(C(=O)Nc2ccc3c(c2)OCCO3)CN(S(C)(=O)=O)CC(=O)N1CC(F)(F)F (configuration not stated)	1.1	nt	-0.7	-0.9	2.3
Cc1ccccc1-c1nc2cc(NC(=O)C3CC3)ccc2o1	2.3	1.4	4.7	0.2	11.4*
O=C(Nc1nccs1)c1ccc(CSc2ccccc2)o1	6.2*	0.3	1.6	0.4	9.5
O=C(Nc1ccccc1)n1ccc(-c2ccc(-n3ccnc3)cc2)n1	1.6	nt	1.2	-0.7	12.1*
O=S(=O)(Nc1nccs1)c1cnc(Cl)c(Br)c1	1.5	0.6	4.7	-0.7	0.4
Cc1ccccc1NC(=O)Nc1nnc([C@@H]2C[C@H](O)[C@@H](CO)O2)s1	1.2	nt	-0.5	-1.1	3.2
CCCC(=O)Nc1ccc(NC(=O)c2ccccc2F)cn1	0.2	0.7	-1.2	0.8	2.7
CCOc1ccc(CN(C)CC(=O)Nc2cc(OC)c([N+](=O)[O-])cc2C)cc1	-0.8	-0.4	4.1	1.2*	-7.9
O=C(CSc1nnc(SCc2ccc(Cl)cc2)s1)N/N=C/c1c[nH]c2ccccc12	0.1	3.0	5.6*	0.6	-2.9
Brc1ccc2[nH]c3c(c2c1)CCC3	-0.5	-0.2	-1.9	-1.8	-4.3
O=C1c2ccccc2C(=O)c2c(NCc3cccnc3)cccc21	-0.6	0.0	-0.6	-0.7	4.2
SMILES	DAX1 inh-1	DAX1 inh-2	hcDAF-12 act	ssDAF12 agonist	hgDAF12 agonist
C=CCn1c(=O)c(C(=O)Nc2ccccc2C(=O)OCC)c(O)c2ccccc21	-1.0	0.1	1.4	-0.8	-1.4
CCOn1c(=O)c(-c2cccs2)[n+]([O-])c2ccccc21	-0.9	5.2*	0.9	-1.1	0.1
O=C(Nc1sc2c(c1C(=O)O)CCC2)c1cccs1	0.5	1.5	5.7*	-0.8	3.6
CCc1cccc(NC2c3ccccc3C(=O)N2c2ccc(C)cn2)c1 (configuration not stated)	3.3	1.8	4.1	-0.3	11.6*
COc1ccc(Nc2oc(-c3ccccc3)nc2C#N)cc1	0.5	-0.6	0.7	-2.3	10.4*
CC1(C)CC(=O)C2=C(C1)OC(N)=C(C#N)[C@@H]2c1ccccc1[N+](=O)[O-]	-0.3	0.3	1.9	1.5*	4.1
O=C(CN1CCN(Cc2ccccc2Cl)C1=O)NCc1cccnc1	-0.8	6.0*	-1.0	-1.6	1.4
O=Cc1c(C(=O)O)n(CC(=O)O)c2ccccc12	-0.1	0.5	5.8*	-0.4	0.9
CC(C)CC(OC(=O)c1ccc(Cl)nc1)C(=O)NC1CCCC1 (configuration not stated)	-0.3	0.2	1.0	1.1*	-0.7
Cc1ccc2nc(/N=C(\N)NC(=O)N3c4ccccc4Sc4ccccc43)nc(C)c2c1	-0.3	0.1	-3.1	-1.7	0.0
Cc1cccc(NC(=O)c2cc([N+](=O)[O-])ccc2Cl)c1O	-1.9	0.6	6.3*	0.5	7.4
Cn1ccnc1C1CCCCN1Cc1nc(-c2ccc(Cl)cc2)no1 (configuration not stated)	-0.7	1.4	-0.4	-1.4	12.3*
C=CCN1C(=O)[C@@H](CC(=O)NCCCCc2ccccc2)[C@]2(C(=O)OC)CCCCC=C12	-0.1	nt	-0.1	-1.6	0.9
O=c1[nH]c2ccccc2cc1-c1nnn(-c2ccc(F)cc2)n1	0.6	0.7	1.2	-0.3	2.1
Cc1ccc(NC(=O)NCc2c(C)nn(C)c2C)cc1Cl	4.3*	0.5	1.4	-0.8	12.9*
C[C@H]1CN([C@@H](C)CO)C(=O)CCCn2cc(nn2)CO[C@@H]1CN(C)C(=O)c1ccc2ccn(C)c2c1	0.4	nt	0.5	-1.1	-3.0
O=C(Nc1nccs1)c1ccc(Br)s1	3.4	0.9	5.8*	-0.3	10.1
COc1ccc(CN2C(=O)CN(S(C)(=O)=O)CC2(C)C(=O)Nc2c(C)cccc2C)cc1 (configuration not stated)	-1.0	nt	-1.2	-0.3	2.7
CC(C)[C@H](NC(N)=O)C(=O)NNC(=O)COc1cccc(C(F)(F)F)c1	0.6	6.5*	-0.9	-2.2	0.1
